PI5P4K alpha inh: qHTS for Inhibitors of phosphatidylinositol 5-phosphate 4-kinase (PI5P4K). Phosphatidylinositol 5-phosphate 4-kinase type-2 alpha (Homo sapiens), P48426. PI5P4Kalpha enzyme, ADP-Glo luminescence, 60 min; hits give low values. max response, %. 1.2% of 330,000 active; active = max response of -50% or lower; inconclusive = between -30% and -50%; inactive = -30% or higher; note: value at the top dose of about 77 µM
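Reactions run in 0.038 M HEPES pH 7.4, 0.28 mM EGTA, 0.1% CHAPS and 5% DMSO, with PI5P4Kalpha, substrate, compound and 5 microM ATP final, one hour at room temperature. Readout is ADP-Glo luminescence.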
G9a inh: qHTS Assay for Inhibitors of Histone Lysine Methyltransferase G9a; Histone-lysine N-methyltransferase EHMT2 (Homo sapiens), Q96KQ7; G9a H3K9 monomethylation, AlphaScreen, 2 h; Potency, µM (series often up to 102 µM), most hits filed as inhibitors; 8.8% of 350,000 active; AID 504332, 2011; note: nearly all actives have a fitted effect of over 75% in size
Target sequence (Q96KQ7 913-1193 limits assumed): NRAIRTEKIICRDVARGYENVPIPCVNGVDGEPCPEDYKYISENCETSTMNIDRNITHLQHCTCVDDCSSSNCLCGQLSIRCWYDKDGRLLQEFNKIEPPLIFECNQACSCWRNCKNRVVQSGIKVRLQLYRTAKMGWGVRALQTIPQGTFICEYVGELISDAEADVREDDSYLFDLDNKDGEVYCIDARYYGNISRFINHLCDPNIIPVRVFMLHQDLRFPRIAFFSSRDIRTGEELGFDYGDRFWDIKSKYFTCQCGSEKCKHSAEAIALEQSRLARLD
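AlphaScreen read-out: biotin-H3K9 peptide (500 nM) methylation by 20 nM enzyme with 20 uM SAM, 2 h at room temperature after 15 min compound preincubation; anti-monomethyl H3K9 antibody plus donor/acceptor beads, 10 min dark.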
PLK1 PBD inh: qHTS for Inhibitors of PLK1-PDB (polo-like kinase 1 - polo-box domain): Primary Screen; Plk1 PBD binding of FITC phosphopeptide, fluorescence polarization; Potency, µM, hits mostly inhibitors; 2.8% of 360,000 active; note: series mostly up to about 57 µM; nearly all actives have a fitted effect of over 65% in size
HP1b binding inh: HTS for Inhibitors of HP1-beta Chromodomain Interactions with Methylated Histone Tails; Chromobox protein homolog 1 (Homo sapiens), P83916; AlphaScreen HP1-beta / biotin-H3K9me3 peptide binding; Potency, µM (doses to about 114 µM), hits mostly inhibitors; 0.56% of 390,000 active; note: nearly all actives have a fitted effect of over 70% in size
Target sequence (P83916 whole entry, looked up): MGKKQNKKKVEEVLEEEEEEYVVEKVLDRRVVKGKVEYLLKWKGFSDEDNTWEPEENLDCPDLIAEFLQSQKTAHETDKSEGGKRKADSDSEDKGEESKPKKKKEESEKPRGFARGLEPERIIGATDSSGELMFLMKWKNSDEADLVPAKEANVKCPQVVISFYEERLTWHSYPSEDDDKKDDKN
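Compound inhibition of the preformed complex between 50 nM HP1-beta and 50 nM biotinylated H3K9me3 peptide was read by AlphaScreen. Buffer was PBS pH 7.4 with 0.01% Tween-20. Incubations ran 30 min at room temperature, with 10 ug/mL donor/acceptor beads.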
JMJD2A Tudor inh: qHTS Assay for Inhibitors of JMJD2A-Tudor Domain; Lysine-specific demethylase 4A (Homo sapiens), O75164; AlphaScreen JMJD2A-Tudor / H3K4me3 peptide binding; Potency, µM (titrated, usually from 114 µM), actives largely listed as inhibitors; 4.4% of 390,000 active; note: nearly all actives have a fitted effect of over 50% in size
BAZ2B block: qHTS Assay for Inhibitors of BAZ2B. AlphaScreen BAZ2B-H3K14Ac peptide displacement. Potency, µM (highest dose often 114 µM), usual class: inhibitors. 4.4% of 360,000 active. AID 504333, 2011; note: nearly all actives have a fitted effect of over 60% in size
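Complex of BAZ2B and biotin-H3K14Ac (50 nM apiece) forms over 30 min at RT, then faces library compounds up to 110 uM for another 30 min; AlphaScreen beads added, 20 min dark incubation, luminescence read.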
Hits are given with their value; [ ] = remark or other dose. Rows were chosen to be rich in hits. Some 12% of all compounds tested hit in one or more screens of this group. Unless noted, calls come from the whole dose curve; as a rule, active = well fitted curve in the direction sought with a large enough effect; inconclusive = small, poorly fitted or top-dose-only effect, or another doubt; inactive = no such curve, though single readings can be large; an effect the other way counts as inactive or inconclusive.

CN(C)C(=O)c1ccc(NC(=O)c2ccccc2SCC(=O)N2CCCC2)cc1 was read as PI5P4K alpha inh inactive, G9a inh inconclusive, PLK1 PBD inh inactive, HP1b binding inh inactive, JMJD2A Tudor inh inactive and BAZ2B block inactive.
Screening CC1CCc2nn(CC(=O)NCc3ccco3)cc2C1 (stereo not drawn) returned PI5P4K alpha inh inactive, G9a inh inactive, PLK1 PBD inh 30µM, HP1b binding inh inactive, JMJD2A Tudor inh inconclusive and BAZ2B block inactive.
`OCc1ccnc2c(O)cccc12` gave PI5P4K alpha inh inactive, G9a inh inactive[2.33 µM], PLK1 PBD inh inactive, HP1b binding inh inactive, JMJD2A Tudor inh 12.6µM and BAZ2B block 1.41µM.
For CC(=O)NC1C(c2nc3ccccc3s2)=C(c2ccccc2)C(=O)N1c1ccc(C)cc1 (stereo not drawn) the results were G9a inh 50.1µM, PLK1 PBD inh inactive, HP1b binding inh inconclusive, JMJD2A Tudor inh inconclusive and BAZ2B block inactive.
For Cc1cc2c(cc1C)N[C@]1(C[C@H]3CCCC(=O)N4CC[C@@H](C1)[C@@H]34)C(=NC(C)(C)CC(C)(C)C)N2 the results were PI5P4K alpha inh inactive, PLK1 PBD inh inactive, HP1b binding inh inconclusive and JMJD2A Tudor inh 22µM.
O=C(CCCc1cccs1)Nc1nccs1 was read as PI5P4K alpha inh inactive, G9a inh inactive, PLK1 PBD inh inactive, HP1b binding inh inactive, JMJD2A Tudor inh inactive and BAZ2B block inactive.
For CC(=O)NC(c1ccc(F)c(F)c1)c1nc(-c2cccc(F)c2)cs1 (stereo not drawn) the results were PI5P4K alpha inh inactive and PLK1 PBD inh inactive.
CN1CCN(c2ncc3nc(-c4cccc(C#N)c4)c(=O)n(Cc4ccc(F)cc4)c3n2)CC1 was read as G9a inh inactive[0.501 µM].
`CC1=NN(c2ccccc2)C(=O)/C1=C\c1c(C)[nH]n(-c2ccccc2)c1=O` gave G9a inh inconclusive, PLK1 PBD inh inactive, HP1b binding inh inactive, JMJD2A Tudor inh inconclusive and BAZ2B block inactive.
For C=CCOc1ccc(CNC(C)(C)C)cc1OC the results were PI5P4K alpha inh inactive, G9a inh inactive, PLK1 PBD inh inactive, HP1b binding inh inactive, JMJD2A Tudor inh inactive and BAZ2B block inactive.
`Nc1nc(N)c2cc(CNc3ccc(Cl)c(Cl)c3)ccc2n1` gave PI5P4K alpha inh inconclusive and PLK1 PBD inh inactive.
For Cc1ccc(CCNC(=O)c2cccc(Nc3nc4ccccc4nc3-n3nc(C)cc3C)c2)cc1 the results were G9a inh inactive, HP1b binding inh inactive, JMJD2A Tudor inh inactive and BAZ2B block inactive.
CC1=NN(c2ccccc2)C(=O)/C1=C\c1cn(-c2ccccc2)nc1C was read as PI5P4K alpha inh inactive, G9a inh inconclusive, PLK1 PBD inh inactive, HP1b binding inh 8.9µM and JMJD2A Tudor inh inconclusive.
For CC(C)(C)OC(=O)NC(CC(=O)OCc1ccccc1)C(=O)O (stereo not drawn) the results were PI5P4K alpha inh inactive, G9a inh inactive, PLK1 PBD inh inactive, HP1b binding inh inactive, JMJD2A Tudor inh inactive and BAZ2B block inactive.
CCOc1ccc(N=Nc2c(N)[nH][nH]c2=O)cc1 was read as PI5P4K alpha inh inactive, G9a inh 3.5µM, PLK1 PBD inh inactive, HP1b binding inh inactive, JMJD2A Tudor inh 79µM and BAZ2B block inconclusive.
For O=S1(=O)CC(N2CCSCC2)CN1Cc1cn(Cc2ccc(Cl)cc2)nn1 (stereo not drawn) the results were PI5P4K alpha inh inactive and PLK1 PBD inh inactive.
NS(=O)(=O)c1ccc(NC(=S)NCCc2ccccc2)cc1 was read as PI5P4K alpha inh inactive, G9a inh 11µM, PLK1 PBD inh 6.7µM, HP1b binding inh inactive, JMJD2A Tudor inh inactive and BAZ2B block inactive.
For O=C(CSc1oc(-c2ccccc2)nc1S(=O)(=O)c1ccc(Cl)cc1)c1ccccc1 the results were G9a inh 11.2µM, HP1b binding inh inactive, JMJD2A Tudor inh inconclusive and BAZ2B block inactive.
For CC(C)(C)C1CCc2onc(C(=O)Nc3cccnc3)c2C1 (stereo not drawn) the results were G9a inh inactive[12.7 µM], PLK1 PBD inh inactive, HP1b binding inh inactive, JMJD2A Tudor inh inactive and BAZ2B block inactive.
N#Cc1c(-c2ccco2)cc(-c2ccc(F)cc2)nc1N was read as PI5P4K alpha inh -64, G9a inh inconclusive, PLK1 PBD inh inconclusive, HP1b binding inh inactive, JMJD2A Tudor inh inactive and BAZ2B block inactive.
`O=C(Nc1ccc(OC(F)(F)F)cc1)c1ccccc1-n1cnnn1` gave PI5P4K alpha inh inactive, PLK1 PBD inh inactive, HP1b binding inh inactive and JMJD2A Tudor inh inactive.
For CC(C)Nc1ncnc2c1ncn2[C@H]1CN(Cc2cccnc2)C[C@@H](CO)O1 the results were PI5P4K alpha inh inactive and PLK1 PBD inh inactive.
`Cc1cc(C)c2c(CC(=O)Nc3ccc(S(=O)(=O)Nc4nc(C)cc(C)n4)cc3)coc2c1` gave G9a inh 14µM, HP1b binding inh inactive, JMJD2A Tudor inh inactive and BAZ2B block inactive.
`CC1=NC(=O)C(N=Nc2cccc(C(=O)O)c2)N1c1ccccc1` (stereo not drawn) gave G9a inh inconclusive, PLK1 PBD inh inactive, HP1b binding inh inactive, JMJD2A Tudor inh inconclusive and BAZ2B block 50µM.
For CC(C)CCNC(=O)c1cccc(S(=O)(=O)N2CCc3ccccc32)c1 the results were PI5P4K alpha inh inactive, G9a inh inactive, PLK1 PBD inh inactive, HP1b binding inh inactive, JMJD2A Tudor inh inactive and BAZ2B block inactive.
For COc1ccccc1Nc1cc(C)nc2nc(-c3ccccc3)nn12 the results were G9a inh inactive, HP1b binding inh inactive, JMJD2A Tudor inh inactive and BAZ2B block inactive.
`Cc1ccc(-c2nc3sc(CCNC(=O)c4ccc(C)c(C)c4)c(C)n3n2)cc1` gave G9a inh inconclusive, HP1b binding inh inactive, JMJD2A Tudor inh inconclusive and BAZ2B block inactive.
For CCc1nnc(NC(=O)c2cccc(S(=O)(=O)N3CC(c4ccccc4)CC3=O)c2)s1 (stereo not drawn) the results were PI5P4K alpha inh inactive, G9a inh inactive, PLK1 PBD inh inactive, HP1b binding inh inactive, JMJD2A Tudor inh inactive and BAZ2B block inactive.
Screening Cc1ccccc1OCC(=O)N/N=C/c1cccc2cccnc12 returned PI5P4K alpha inh inactive, PLK1 PBD inh inactive, HP1b binding inh inactive, JMJD2A Tudor inh 50µM and BAZ2B block 40µM.
`C/C(CC(=O)Nc1ccc(N(C)C)cc1)=N\NC(=O)c1ccc(Cl)cc1` gave PI5P4K alpha inh inactive, G9a inh inactive, PLK1 PBD inh inactive, HP1b binding inh inactive, JMJD2A Tudor inh inconclusive and BAZ2B block inactive.
For COc1ccc(CCNC(=O)C2CCCN2S(=O)(=O)c2cccc3nsnc23)cc1OC (stereo not drawn) the results were PI5P4K alpha inh inactive, G9a inh inactive, PLK1 PBD inh inactive, HP1b binding inh inactive, JMJD2A Tudor inh inactive and BAZ2B block inactive.
`C/C(=N\Nc1cc(N2CCOCC2)ncn1)c1ccc(O)cc1` gave PI5P4K alpha inh inconclusive, G9a inh inactive[0.501 µM], PLK1 PBD inh inactive, HP1b binding inh inactive, JMJD2A Tudor inh inactive and BAZ2B block inactive.
